Experimental data reported in the supplement of paper PMC7858590.

system: human monocyte-derived macrophages (polarized); test: cell shape (eccentricity) Z-score vs DMSO control; higher = more elongated, M2-like morphology; conditions: 5 µM; 24 h; macrophage state: M1-polarized (IFNg + TNFa), cytokines present during treatment
Experimental: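 Primary-screen hits were rescreened on polarized hMDMs with the differentiating cytokines (IL-4 + IL-13 or IFNg + TNFa) kept in the medium during treatment with compound at 5 uM for 24 h. The eccentricity Z-score vs DMSO wells is averaged over experiments.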

SMILES | cell shape (Z-score)
Cc1c(C(N)=O)cc([N+](=O)[O-])cc1[N+](=O)[O-] | 3.38
O=C(O[C@@H]1Cc2c(O)cc(O)cc2O[C@@H]1c1cc(O)c(O)c(O)c1)c1cc(O)c(O)c(O)c1 | -2.7
CN(C)C(=O)n1nnnc1Cc1ccc(-c2ccccc2)cc1 | 10.3
CC1(C)CC[C@]2(C(=O)O)CC[C@]3(C)C(=CCC4[C@@]5(C)CC[C@@H](O)C(C)(C)C5CC[C@]43C)C2C1 (stereo not given in full) | -1.9
COc1ccc(-c2cc(=O)c3c(O)cc(OC)c(OC)c3o2)c(OC)c1 | -4.83
CC(C)CNc1ccnc(NCc2csc(-c3ccccc3)n2)n1 | -11.9
C[C@@H]1O[C@@H](Oc2cc(O)c3c(=O)c(O[C@@H]4O[C@@H](C)[C@H](O[C@@H]5O[C@@H](C)[C@H](O)[C@@H](O)[C@H]5O)[C@@H](O)[C@H]4O)c(-c4ccc(O)cc4)oc3c2)[C@H](O)[C@H](O)[C@H]1O | 5.9
COc1cc2c(Oc3ccc4[nH]c(C)cc4c3F)ncnc2cc1OCCCN1CCCC1 | 12.3
O=C(CCCCCCC(=O)Nc1ccccc1)NO | -0.801
CN1CCN(CCOc2cc(OC3CCOCC3)c3c(Nc4c(Cl)ccc5c4OCO5)ncnc3c2)CC1 | 4.07
COc1cc(C2OC(c3cc(OC)c(OC)c(OC)c3)C(C)C2C)cc(OC)c1OC (stereo not given) | 4.93
CC1CC(=O)c2c(ccc3c2C(=O)c2cccc(O)c2C3O)C1 (stereo not given) | -2.52
Cc1nn(C)c2nc(NNC(=O)Nc3cc(Cl)nc(Cl)c3)cc(C(C)C)c12 | 7.42
Cn1cc(C2=C(c3cn(CCCSC(=N)N)c4ccccc34)C(=O)NC2=O)c2ccccc21 | 17.6
C#C[C@]1(O)CC[C@H]2[C@@H]3CCC4=Cc5oncc5C[C@]4(C)[C@H]3CC[C@@]21C | -4.38
Nc1nc(N)c2nc(-c3cccc(O)c3)c(-c3cccc(O)c3)nc2n1 | 2.64
CNC(=O)c1cc(Oc2ccc(NC(=O)Nc3ccc(Cl)c(C(F)(F)F)c3)cc2)ccn1 | 14
[O-][NH2+]c1ccc(O)c2ncccc12 | -6.06
COc1cc2ncnc(Nc3ccc(F)c(Cl)c3)c2cc1OCCCN1CCOCC1 | -0.66
C[C@@H](Oc1cc(-c2cnn(C3CCNCC3)c2)cnc1N)c1c(Cl)ccc(F)c1Cl | 7.6
CC1=C(/C=C/C(C)=C/C=C/C(C)=C/CO)C(C)(C)CCC1 | 7.5
Clc1ccc(C(Cn2ccnc2)OCc2ccsc2Cl)c(Cl)c1 (stereo not given) | -4.98
O=Nc1c(-c2c(O)[nH]c3cc(Br)ccc23)[nH]c2ccccc12 | -13.2
CC1(C)CCC(C)(C)c2cc(C(=O)Nc3ccc(C(=O)O)cc3)ccc21 | -9.74

same assay, conditions: 5 µM; 24 h; macrophage state: M2-polarized (IL-4 + IL-13), cytokines present during treatment

SMILES | cell shape (Z-score)
O=c1nc2ccccc2c2n1CC(CN1CCN(c3ccccc3)CC1)N2 (stereo not given) | -1.27
C#CC1(OCC(O)CN2CCN(c3cccc(C(F)(F)F)c3)CC2)CCCCC1 (stereo not given) | 3.74
Oc1ccc(-c2nc(-c3ccc(F)cc3)c(-c3ccncc3)[nH]2)cc1 | -2.38
CCCCC[C@H](O)/C=C/[C@H]1[C@H](O)CC(=O)[C@@H]1CCCCCCC(=O)O | -28.2
O=C1c2c(O)ccc(O)c2C(=O)c2c(NCCNCCO)ccc(NCCNCCO)c21 | -1.14
CC(=O)N[C@@H](C(=O)O[C@H]1CCC(C)(C)[C@@H]2CCC3=C(COC3=O)[C@@]12C)C(C)C | -0.761
OC(CN1CCNCC1)Cn1c2ccc(Br)cc2c2cc(Br)ccc21 (stereo not given) | -13.7
CC1=CC(=O)c2ccccc2C1=O | -2.13
CC(C)C1C2CCC(C2)C1N (stereo not given) | -1.17
OC1(c2ccc(Cl)c(C(F)(F)F)c2)CCN(CCCC(c2ccc(F)cc2)c2ccc(F)cc2)CC1 [Penfluridol] | -10.9
CCCSc1ccc2[nH]c(NC(=O)OC)nc2c1 | -6.38
